Results on 41 compounds are retold here after PubChem BioAssay (NCATS).

The target in assay [1] is Aldehyde dehydrogenase, mitochondrial (Homo sapiens) (UniProt P05091). The assay is described as follows: qHTS for Inhibitors of the Aldehyde Dehydrogenase Family (ALDH2) Primary screen (AID 2061308). Note: nearly all actives have a fitted effect of over 55% in size.
Assay [2] has as its target Retinaldehyde dehydrogenase 3 (Homo sapiens) (UniProt P47895). The assay is described as follows: qHTS for Inhibitors of the Aldehyde Dehydrogenase Family (ALDH1A3) Primary screen (AID 2061315). Background: qHTS replaces the single test concentration by a dilution series.

Results filed as inconclusive are left out. Entries that show only a call come without a potency. Calls of active or inactive are those of the source. Calls come from the whole dose curve; as a rule, active = well fitted curve in the direction sought with a large enough effect; inconclusive = small, poorly fitted or top-dose-only effect, or another doubt; inactive = no such curve, though single readings can be large; an effect the other way counts as inactive or inconclusive.

As for `O=[S+]([O-])(c1cc2ccccc2o1)N1CCN([S+](=O)([O-])c2c(F)cccc2F)CC1`, the Potency result in assay [1] and in assay [2] was “inactive” in each case.

For `CN(Cc1nccs1)S(=O)(=O)c1ccc(Nc2nc(-c3ccccc3)cs2)cc1`, the Potency result in assay [1] and in assay [2] was “inactive” in each case.

For `COc1ccc(C2=Nn3c(nnc3-c3ccccc3OC)SC2)cc1OC`, the Potency entry in assay [1] and in assay [2] was “inactive” each time.

For the compound `CNc1nc(-c2ccc3c(N)n[nH]c3c2)cc(N2CC(C(=O)NC3CCCCC3)CCC2C)n1` (configuration not stated), the Potency result in assay [1] and in assay [2] was “inactive” in each case.

As to `CC(=O)Nc1oc(-c2cccc3ccccc23)nc1C#N`, the Potency result in assay [1] and in assay [2] was “inactive” each time.

For `CCCn1c(-c2ccc(F)cc2)nc2c(N3CCN(Cc4nc(OC)cc(OC)n4)CC3)nc(C)nc21`, the Potency entry in assay [1] and in assay [2] was “inactive” each time.

Turning to `COc1ccccc1-c1csc2ncnc(Sc3nnnn3C)c12`, the Potency result in assay [1] and in assay [2] was “inactive” throughout.

`Cc1ccc(-c2ccc(=O)n(CC(=O)N(C)[C@@H](C)c3ccccc3)n2)cc1`: the Potency result in assay [1] and in assay [2] was “inactive” in each case.

On to `CC(C)(C)OC(=O)N1CCN(c2ccc(NCc3nnc(-c4ccc(C#N)cc4)o3)cc2)CC1`, for which the Potency result in assay [1] and in assay [2] was “inactive” each time.

For `COc1cccc(C2=Nn3c(nnc3-c3cccc(OC)c3OC)SC2)c1`, the Potency entry in assay [1] and in assay [2] was “inactive” in each case.

`Cn1nnnc1Sc1ncnc2scc(-c3cccc4ccccc34)c12`: the Potency entry in assay [1] and in assay [2] was “inactive” in each case.

Turning to `COc1cccc(O)c1CNc1ccc(S(=O)(=O)Nc2nccs2)cc1`, the Potency entry in assay [1] and in assay [2] was “inactive” each time.

For `Cc1ccc(-c2cc(C(=O)Nc3nc4ccccc4s3)c3ccccc3n2)cc1C`, the Potency result in assay [1] and in assay [2] was “inactive” throughout.

Consider `O=C(O)c1ccc2c(c1)C(=O)N([C@H](Cc1ccccc1)C(=O)O)C2=O`, for which the Potency result in assay [1] and in assay [2] was “inactive” in each case.

In the case of `CN(Cc1ccco1)c1ncnc2ccc(-c3ccc4c(c3)OCCO4)cc12`, the Potency result in assay [1] and in assay [2] was “inactive” throughout.

`NC(=O)C1CCN(c2nc(-c3ccc(C(F)(F)F)cc3)cs2)CC1`: the Potency entry in assay [1] and in assay [2] was “inactive” each time.

With `O=C(Nc1ccc2ccccc2c1)Nc1nnc(-c2ccc(Cl)cc2)s1`, the Potency result in assay [1] and in assay [2] was “inactive” each time.

In the case of `Fc1cccc(Nc2nc(-c3ccncc3)nc3ccccc23)c1`, the Potency entry in assay [1] and in assay [2] was “inactive” throughout.

As to `O=C(Nc1ccc(Oc2ccccc2)cc1)Nc1nnc(-c2ccncc2)s1`, the Potency entry in assay [1] and in assay [2] was “inactive” each time.

In the case of `O=C1C2=C(CN1c1ccccc1)NC(Nc1nc3ccccc3o1)=NC2c1ccccc1Cl` (configuration not stated), the Potency entry in assay [1] and in assay [2] was “inactive” throughout.

For the compound `COc1cnc(-c2ccccc2C(C)C)nc1NCc1ccc(-c2cccnc2)cc1`, the Potency entry in assay [1] and in assay [2] was “inactive” throughout.

Turning to `Oc1cccc2c(-c3nn[nH]n3)ccnc12`, the Potency result in assay [1] and in assay [2] was “inactive” throughout.

For the compound `Cc1nc(-c2ccccc2C(C)C)nc(NCc2ccc(-c3cccnc3)cc2)c1C`, the Potency result in assay [1] and in assay [2] was “inactive” throughout.

In the case of `CCCn1c(C)nc2c(NC3CCN(Cc4ccccc4)CC3)nc(C)nc21`, the Potency result in assay [1] and in assay [2] was “inactive” throughout.

In the case of `COc1cccc(Cn2ncc3c4sc(C)cc4n(C)c3c2=O)c1`, the Potency result in assay [1] and in assay [2] was “inactive” throughout.

For `CNc1oc(-c2ccc(-c3ccccc3)cc2)nc1C#N`, the Potency result in assay [1] and in assay [2] was “inactive” in each case.

Turning to `C=Cc1cc(F)c(S(=O)(=O)N2CCN(S(=O)(=O)c3ccc4c(c3)OCCO4)CC2)cc1F`, the Potency entry in assay [1] and in assay [2] was “inactive” throughout.

With `Cn1nnnc1Sc1ncnc2scc(-c3ccc(C(=O)OC(C)(C)C)cc3)c12`, the Potency entry in assay [1] and in assay [2] was “inactive” in each case.

Regarding `Cn1nnnc1Sc1ncnc2scc(-c3cc4ccccc4o3)c12`, the Potency entry in assay [1] and in assay [2] was “inactive” throughout.

For `O=C(Nc1ccc(Cl)c(Cl)c1)Nc1nnc(-c2ccc(F)cc2)s1`, the Potency result in assay [1] and in assay [2] was “inactive” in each case.

Consider `Cc1cn2c(n1)Cc1ccc(Cl)cc1C(c1ccc(N)cc1)=N2`, for which the Potency result in assay [1] and in assay [2] was “inactive” throughout.

With `COc1ccc(-c2nnc3n2N=C(c2cccc(OC)c2)CS3)cc1`, the Potency result in assay [1] and in assay [2] was “inactive” in each case.

On to `COc1cc(O)c(C(CC(=O)N2CCC(c3ccccc3)CC2)c2ccc(OC)c(OC)c2)c(OC)c1` (configuration not stated), for which the Potency result in assay [1] and in assay [2] was “inactive” in each case.

Turning to `Cc1ccc2nc(NC3=NC4(CCCC4)C4=C(CCCC4=O)N3)oc2c1`, the Potency entry in assay [1] and in assay [2] was “inactive” throughout.

On to `CC(=O)Nc1cccc(OC2=NS(=O)(=O)c3ccccc32)c1`, for which the Potency result in assay [1] and in assay [2] was “inactive” each time.

As to `S=C(NCCCNc1ccc(Br)cn1)NCCCc1cnc[nH]1`, the Potency entry in assay [1] and in assay [2] was “inactive” throughout.

In the case of `COc1cccc(C2c3c(ncn(-c4ccc5c(c4)OCO5)c3=N)Oc3ccc4ccccc4c32)c1` (configuration not stated), the Potency result in assay [1] and in assay [2] was “inactive” each time.

`Cc1cnc(-c2ccccc2C(F)F)nc1NCC1CN(c2cnccn2)C1`: the Potency entry in assay [1] and in assay [2] was “inactive” each time.

In the case of `O=S(=O)(Nc1nccs1)c1ccc(NCc2ccc(Br)cc2O)cc1`, the Potency entry in assay [1] and in assay [2] was “inactive” throughout.

`Cc1ccc(-c2cc(C(=O)Nc3ccccc3Cl)c3ccccc3n2)cc1C`: the Potency result in assay [1] and in assay [2] was “inactive” throughout.

`Cc1cc(C)n2ncc(C(=O)Nc3ccc(C)c(C)c3)c2n1`: the Potency result in assay [1] and in assay [2] was “inactive” in each case.
